From PubChem BioAssay (NCATS)
Inconclusive results are not listed. Calls of active or inactive are those of the source. The call rests on the fitted dose curve; in most records, active means well fitted cell-killing curve with a large enough effect; inconclusive means small, poorly fitted or top-dose-only effect; inactive means flat fitted curve, though single readings scatter.

Assay: Cell Viability - LYMP2-006 (AID 978); further: nearly all actives have a fitted effect of over 60% in size
Conditions: LYMP2-006 lymphoblastoid cell viability, qHTS; series mostly up to 92.2 µM
From the text: NIH Chemical Genomics Center [NCGC]
NIH Molecular Libraries Screening Centers Network [MLSCN]
National Institutes of Environmental Health Sciences [NIEHS]
National Toxicology Program [NTP]
We have developed a 1536-well cell-based assay for quantitative high throughput screening (qHTS) against a number of cell lines to determine in vitro cytotoxicity of small molecules. This particular assay uses a human lymphoblastoid cell line (LYMP2-006) purchased from Coriell Institute for Medical Research.
NCGC Assay Protocol Summary:
The CellTiter-Glo luminescent cell viability assay (Promega) is a homogeneous method to measure the number of viable cells in culture. The end point readout of this assay is based on quantitation of intracellular ATP, an indicator of metabolic activity, using the luciferase reaction. Luciferase catalyzes the oxidation of beetle Luciferin to oxyluciferin and light in the presence of ATP. The luminescent signal is proportional to amount of ATP present.
Using the CellTiter-Glo luminescent cell viability assay, the amount of cellular ATP was measured in the lymphoblastoid cell line with complete culture medium following compound treatment for 24 hours. The assay was performed in opaque white Kalypsys 1536-well plates. In the screen, tetraoctylammonium bromide was used as positive control. Library compounds were measured for their ability to cause acute toxicity in the cell line, as reflected by a decrease in intracellular ATP levels, in a concentration-dependent manner. […] AC50 values were determined from concentration-response data modeled with the standard Hill equation.
qHTS protocol for CellTiter Glo lymphoblastoid cellular assay
[Step] [Parameter] [Value] [Description]
1. Reagent; 5 uL; 2500 lymphoblastoid cells/well
2. Time; 5 hr; 37 C incubation
4. Controls; 23 nL; Tetraoctylammonium bromide 6.4pM to 92 uM
5. Time; 24 hr; 37 C incubation
6. Reagent; 5 uL; CellTiter Glo reagent
7. Time; 30 min; Room Temperature
8. Detection; Luminescence; Viewlux plate reader
Keywords: cell viability, cytotoxicity, lymphoblastoid cell line, luminescence, NTPHTS, NTPHTS_NCGC, NIEHS, DSSTox, MLSMR, MLSCN, NIH Roadmap, qHTS, NCGC
With CC(=O)Nc1ccccc1 the outcome was “inactive”.
For C=CCNC(N)=S, the outcome was “inactive”.
With O=C(O)CCCCC1CCSS1 (configuration not stated) the outcome was “inactive”.
For CCCCOC(=O)c1ccc(N)cc1, the outcome was “inactive”.
With Nc1ccc(S(=O)(=O)c2ccc(N)cc2)cc1 the outcome was “inactive”.
With O=C1c2cccc(O)c2C(=O)c2c(O)cccc21 the outcome was “inactive”.
With CC(=O)NS(=O)(=O)c1ccc(N)cc1 the outcome was “inactive”.
For CCN(CC)C(=O)c1cccc(C)c1, the outcome was “inactive”.
With Cc1c(N(C)C)c(=O)n(-c2ccccc2)n1C the outcome was “inactive”.
In the case of O=C1C(c2[nH]c3ccccc3c2O)=Nc2ccccc21, the outcome is reported as “inactive”.
With Cc1cc(C)nc(NS(=O)(=O)c2ccc(N)cc2)n1 the outcome was “inactive”.
With CC(=O)OCC(COC(C)=O)OC(C)=O the outcome was “inactive”.
For CC1CC(OC(=O)c2ccccc2O)CC(C)(C)C1 (configuration not stated), the outcome was “inactive”.
For Cc1cc(=O)[nH]c(=S)[nH]1, the outcome was “inactive”.
In the case of CCCC(O)C(CC)CO (configuration not stated), the outcome is reported as “inactive”.
With FC(F)(F)C(Cl)Br (configuration not stated) the outcome was “inactive”.
In the case of O=C(c1ccccc1)C(O)c1ccccc1 (configuration not stated), the outcome is reported as “inactive”.
With CC(=O)Nc1cccc(O)c1 the outcome was “inactive”.
With COc1ccc(O)cc1 the outcome was “inactive”.
With CC(=O)Nc1ccc(C(=O)O)cc1 the outcome was “inactive”.
With CCCCCCCC(=O)OCC(COC(=O)CCCCCCC)OC(=O)CCCCCCC the outcome was “inactive”.
For CCCCCC(N)=O, the outcome was “inactive”.
